Experimental findings from ChEMBL document CHEMBL3433997, “St. Jude Leishmania screening dataset” (2016) are described below.

For this experiment, the target named is Glucose transporter (Leishmania mexicana) (UniProt O61059). The experiment in a line: ST_JUDE_LEISH: Cytotoxicity at 2uM final concentration against transgenic Leishmania Mexicana promastigotes LmGT2 that are glucose transport deficient and complemented with the L. Mexicana glucose transporter 2. Activity is measured by DNA content using SYBR green in vitro. Format: functional.
As for `CCOC(=O)C1=C(C)NC2=C(C(=O)C(C(=O)OC)C(C)C2)C1c1cc(Br)c(OCC)c(OC)c1` (centres undefined), the inhibition came to 6.67%.

Consider `CC(C)CNC(=O)c1cncc(-c2ccc(CN3CCC(N4CCCC4)CC3)cc2)c1`, for which the inhibition turned out to be 2.41%.

Consider `CCOc1ccc2c(c1)N(C(=O)C=Cc1ccccc1)C(C)(C)c1ssc(=S)c1-2`, for which the inhibition worked out at 0.85%.

On to `CC(CN(C)C)C(=O)Nc1cccc(-c2ccc(-c3nc4ccccc4[nH]3)s2)c1` (centres undefined), for which the inhibition was found to be 3.78%.

For `O=C(Cc1ccc[n+]([O-])c1)Nc1ccc(-c2cccc(-c3nc4cc(C(F)(F)F)ccc4[nH]3)c2)cc1`, the inhibition was -0.42%.

Consider `CN(C)CCNC(=O)NC1CN(c2ncnc3cc(-c4ccccc4)sc23)C1`, for which the inhibition amounted to 4.03%.

On to `NS(=O)(=O)c1cccc(N/C=C2\C(=O)Nc3ccc(S(=O)(=O)Cc4c(Cl)cccc4Cl)cc32)c1`, for which the inhibition stood at 3.06%.

For `CC(C)CNC(=O)c1cncc(-c2ccc(CNC3Cc4ccccc4C3)cc2)c1`, the inhibition is -0.51%.

For `Cc1ccc2c(c1)nc(N)n2C[C@H](O)c1ccccc1`, the inhibition was 1.1%.

Turning to `CCNc1cc(C(=O)N[C@@H](Cc2ccccc2)[C@H](O)CNCc2cccc(OC)c2)c(OC)c(N2CCCCS2(=O)=O)c1`, the inhibition came to 2.16%.

For the compound `O=C(CCc1c[nH]cn1)Nc1ccc(-c2cccc(-c3nc4ccccc4[nH]3)c2)cc1`, the inhibition is 0.03%.

In the case of `Cn1nc(-c2ccc(NC(=O)Nc3cc(C(F)(F)F)ccc3F)cc2)c2cnc(NCCc3c[nH]cn3)nc21`, the inhibition worked out at 2.46%.

As to `COc1ccc(-n2ncc(C(=O)N3CCC4(C3)C(=O)N(c3ccccc3)c3ccccc34)c2C)cc1` (centres undefined), the inhibition worked out at 0.94%.

On to `Cc1ccc(Cn2cnc3cc(C(=O)Nc4ccc(-c5ccc(CN(C)C)cc5)cc4)ccc3c2=O)o1`, for which the inhibition was 3.84%.
